From PubChem BioAssay (Tox21)
Results filed as inconclusive are left out. Entries that show only a call come without a potency. Values without a mark were called inactive. Activity calls are given as the source filed them. The call rests on the fitted dose curve.

These molecules were tested against Beta-2 adrenergic receptor (Homo sapiens) (UniProt P07550) (assay: Adrenergic beta2 receptor (ADRB2) small molecule antagonists, cell-based qHTS assay (AID 1963592; further: nearly all actives have a fitted effect of over 50% in size)). Settings: CHO-ADRB2 cells, isoproterenol-stimulated cAMP HTRF ratio, 0.5 h; series mostly up to 92.4 µM.
Sequence of Beta-2 adrenergic receptor (Homo sapiens) (P07550 whole entry, looked up): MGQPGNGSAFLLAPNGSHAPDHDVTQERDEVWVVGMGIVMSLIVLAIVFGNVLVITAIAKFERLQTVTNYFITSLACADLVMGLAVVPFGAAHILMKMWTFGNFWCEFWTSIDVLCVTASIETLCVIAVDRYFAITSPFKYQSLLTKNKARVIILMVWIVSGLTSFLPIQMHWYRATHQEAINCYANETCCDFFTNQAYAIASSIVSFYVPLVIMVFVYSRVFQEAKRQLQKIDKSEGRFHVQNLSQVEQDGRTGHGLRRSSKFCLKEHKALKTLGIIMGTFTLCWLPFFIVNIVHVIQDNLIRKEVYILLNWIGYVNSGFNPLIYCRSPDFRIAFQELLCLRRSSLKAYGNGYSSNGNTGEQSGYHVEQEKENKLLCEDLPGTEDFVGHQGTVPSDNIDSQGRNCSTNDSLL
From the text: U.S. Tox21 Program National Center for Advancing Translational Sciences [NCATS] Division of Preclinical Innovation [DPI] U.S. Environmental Protection Agency [EPA] National Institutes of Environmental Health Sciences [NIEHS] National Toxicology Program [NTP] U.S. Food and Drug Administration [FDA] Tox21 Assay Overview: Beta adrenergic receptors (Beta-ARs) belong to the G-protein coupled receptor (GPCR) superfamily, includes three subtypes - beta1, beta2, and beta3. Beta1-AR is the predominant receptor subtype expressed in the heart, and beta2-AR is expressed in the kidney, lung, blood vessel and in the heart, and beta3 is found in the adipocytes. Beta1 and 2 ARs couple to Gs protein and elevate cyclic adenosine mono phosphate (cAMP), which activates protein kinase A and leads to the downstream signaling responsible for the physiological actions. Beta-AR agonists or antagonists are the most prescribed therapeutic agents for heart failure and asthma, and these were one of the first target receptors for the rational drug design. Tox21 10K compound library was screened using the cAMP-Gs dynamic assay (Cisbio Bioassays, Shelton, CT) to identify agonists/antagonists of the Gs-coupled human adrenergic, beta2 receptor (ADRB2) in the CHO-ADRB2 cell line (Codex BioSolutions, Inc. Gaithersburg, MD), which stably over-expresses ADRB2. The principle of cAMP-Gs dynamic assay is based on HTRF technology, which facilitates the fluorescence resonance energy transfer (FRET) between donor Europium cryptate and acceptor d2-labeled cAMP. The cAMP generated within cells competes with the red acceptor, d2-labled cAMP, for binding to the monoclonal anti-cAMP-cryptate (Europium donor). An increase in intracellular cAMP leads to the disruption of FRET signal, and the signal is inversely proportional to the cAMP concentration. Propranolol HCl (Sigma-Aldrich, St. Louis, MO) was used as a positive control in the screening.
Tox21 Assay Protocol Summary: CHO-ADRB2 cells were dispensed at 1,000/well in 4uL assay medium into white/solid 1536-well plates (Greiner Bio-One North America Inc., Monroe, NC) using a Multidrop Combi dispenser (ThermoFisher Scientific, Waltham, MA). The assay plates were incubated at 37C and 5% CO2 for an overnight (18-20hr). Then positive control and test compounds dissolved in DMSO were transferred to the assay plates at 23nL using a Pintool station (Wako, San Diego, CA). Following the compound and positive control transfer, 1uL agonist-stimulation mix containing 1nM Isoproterenol HCl, 100uM IBMX and 25uM Ro-20-1724 was added to each well of the assay plates using BioRAPTR Flying Reagent Dispenser (FRD, Beckman Coulter, Brea, CA). The assay plates were incubated at room temperature for 0.5hr. Then 2.5ul each d2-labled cAMP and anti-cAMP-cryptate solutions were added separately to each well of the assay plates using an FRD and the assay plates were incubated at room temperature for 1hr. The fluorescence signal was measured at two different wavelengths (665nm and 615nm) using an Envision plate reader (Perkin Elmer, Shelton, CT). Data were expressed as the ratio of 665 nm/615 nm.
Potency means the concentration at half of the fitted maximal effect.

Structure (SMILES) | Potency | activity change, negative = inhibition
O=P(O)(O)C(O)(Cc1cccnc1)P(=O)(O)O | inactive | 
CC(C)=CCC/C(C)=C/CC/C(C)=C/CCC(=O)OC/C=C(\C)CCC=C(C)C | inactive | 
O=C(O)Cc1cn(-c2ccccc2)nc1-c1ccc(Cl)cc1 | inactive | 
C=CC(=O)OCC(Br)CBr (stereo not given) | inactive | 
CCNC(=O)N1CCN(CCCC(c2ccc(F)cc2)c2ccc(F)cc2)CC1 | inactive | 
O=C(O)c1cc(N=Nc2ccc([N+](=O)[O-])cc2)ccc1O | inactive | 
Cc1ccc(C)c(N)c1 | inactive | 
CCC(C(=O)O)c1ccc(N2Cc3ccccc3C2=O)cc1 (stereo not given) | inactive | 
COc1cc2c3cc1Oc1cc(ccc1O)C[C@@H]1c4c(cc(OC)c(O)c4Oc4ccc(cc4)C[C@@H]3N(C)CC2)CC[N+]1(C)C | inactive | 
CCCCCCCCCCCC(=O)NCCCN(C)C | inactive | 
CCCCCCCCCCCCCCCC[N+](C)(C)CCN(Cc1ccc(OC)cc1)c1ncccn1 | inactive | 
CC(C)NNC(=O)c1ccncc1 | inactive | 
CCCCCCCCN1CCCC1=O | inactive | 
Cc1scc2c1N(C(=O)CN1CCN(C)CC1)c1ccccc1NC2=O | inactive | 
CN(C)c1ccc(CCO)cc1 | inactive | 
C=C(C)c1ccccc1 | inactive | 
Cc1cc(NS(=O)(=O)c2ccc(N)cc2)nc(C)n1 | inactive | 
Nc1ccc(S(=O)(=O)NC(=O)c2ccccc2)cc1 | inactive | 
O=C1OC(OC(=O)c2cccnc2Nc2cccc(C(F)(F)F)c2)c2ccccc21 (stereo not given) | inactive | 
Oc1ccc2c(c1)OCO2 | inactive | 

Structure (SMILES) | Potency | activity change, negative = inhibition
NCC1CCC(C(=O)Oc2ccc(CCC(=O)O)cc2)CC1 (stereo not given) | inactive | 
C[C@H](O)C(=O)Nc1c(I)c(C(=O)NC(CO)CO)c(I)c(C(=O)NC(CO)CO)c1I | inactive | 
O=C(OC1C[C@H]2CC[C@@H](C1)[N+]21CCCC1)C(O)(c1ccccc1)c1ccccc1 (stereo not given in full) | inactive | 
C=CC/C=C/C/C=C/C/C=C/C | inactive | 
Cc1cc2c(OCC(CNC(C)(C)C)OC(=O)c3ccccc3)cccc2[nH]1 (stereo not given) | 168 nM (active) | 
CC(CC1c2ccccc2CCc2ccccc21)CN(C)C (stereo not given) | inactive | 
CCOC(=O)C(=O)CCCCCCl | inactive | 
CC(NN)c1ccccc1 (stereo not given) |  | 10.7% [at 19 µM]
O=C1OC(=O)C2CCCCC12 (stereo not given) | inactive | 
Cc1c[nH]c2ccccc12 | inactive | 
O=S(=O)(Cl)c1c(Cl)cccc1Cl | inactive | 
CC(C)=NNC(N)=S | inactive | 
CCOC(=O)CCC(=O)OCC | inactive | 
COc1cccc(O)c1 | inactive | 
Nc1cc(S(=O)(=O)O)ccc1O | inactive | 
NCc1ccco1 | inactive | 
CC(C)(C)C(=O)C(=O)O | inactive | 
OCCN(CCO)c1cccc(Cl)c1 | inactive | 
CO[Si](CCCn1c(=O)n(CCC[Si](OC)(OC)OC)c(=O)n(CCC[Si](OC)(OC)OC)c1=O)(OC)OC | inactive | 
CC1OC(=O)C(C)OC1=O (stereo not given) | inactive | 
